For 56 molecules, z-score results are on record in PubChem BioAssay AID488969 (Vanderbilt High Throughput Screening Facility, 2010).

Molecules are shown by their SMILES. Over roughly 110,000 compounds, “z-score” has its median near -0.1; the highest 2% begin near 2. Shown is part of a subset that was picked to be rich in the highest values. Active and inactive are the calls of the source.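 Rule for the calls: active = z-score in the third read window above 3 or below -3; inactive = the rest.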

Sequence of Metabotropic glutamate receptor 8 (Rattus norvegicus) (P70579 whole entry, looked up): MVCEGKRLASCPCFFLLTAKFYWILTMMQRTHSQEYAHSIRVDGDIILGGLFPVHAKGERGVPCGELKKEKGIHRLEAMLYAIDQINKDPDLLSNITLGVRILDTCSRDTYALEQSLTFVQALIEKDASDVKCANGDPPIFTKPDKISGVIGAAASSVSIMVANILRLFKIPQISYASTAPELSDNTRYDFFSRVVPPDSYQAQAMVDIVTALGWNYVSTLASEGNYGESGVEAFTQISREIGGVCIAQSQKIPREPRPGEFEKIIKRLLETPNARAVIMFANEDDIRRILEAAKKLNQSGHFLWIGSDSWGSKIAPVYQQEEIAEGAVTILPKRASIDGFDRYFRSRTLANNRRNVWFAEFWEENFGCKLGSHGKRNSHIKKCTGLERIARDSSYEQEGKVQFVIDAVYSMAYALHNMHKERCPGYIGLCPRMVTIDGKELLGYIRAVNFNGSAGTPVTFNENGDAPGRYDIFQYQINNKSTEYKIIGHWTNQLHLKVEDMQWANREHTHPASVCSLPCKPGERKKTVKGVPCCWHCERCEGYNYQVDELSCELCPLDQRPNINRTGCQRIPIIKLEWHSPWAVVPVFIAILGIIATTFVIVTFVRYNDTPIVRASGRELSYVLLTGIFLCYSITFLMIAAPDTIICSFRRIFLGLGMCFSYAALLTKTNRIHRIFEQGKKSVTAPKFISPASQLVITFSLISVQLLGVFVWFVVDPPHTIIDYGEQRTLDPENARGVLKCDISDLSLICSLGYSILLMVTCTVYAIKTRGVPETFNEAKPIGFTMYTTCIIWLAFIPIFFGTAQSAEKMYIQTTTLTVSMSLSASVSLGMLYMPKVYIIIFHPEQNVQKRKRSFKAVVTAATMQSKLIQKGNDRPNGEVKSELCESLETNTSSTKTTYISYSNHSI

The assay concerns the target Metabotropic glutamate receptor 8 (Rattus norvegicus) (UniProt P70579). Briefly: rat mGluR8 modulators via GIRK flux, primary screen, cell-based, thallium flux, HTS (AID 488969). As to conditions: HEK293 rat mGluR8, GIRK (G protein-gated inwardly rectifying potassium channel) thallium flux, FluoZin2; at 10 µM; stronger effect = higher value; submaximal glutamate (EC20) added with thallium.
`O=C(Nc1ccc2c(c1)CCC2)C1COc2ccccc2O1` (stereo unspecified): the z-score is 0.9.

`CCOC(=O)Cc1csc(NC(=S)NC(=O)c2ccccc2Br)n1`: the z-score was 7.57 (active).

Molecule `COc1cc(C)c(-c2cc(C(=O)O)c(C)o2)cc1C(C)C` yielded a z-score of -0.106.

With `COC(=O)c1[nH]c2ccc(F)cc2c1NC(=O)CCN1CC(C)OC(C)C1` (stereo unspecified), the z-score was -0.0436.

Regarding `Cc1ccccc1CSc1nnc(NC(=O)C2COc3ccccc3O2)s1` (stereo unspecified), the z-score is 0.0129.

`Cc1c(-n2c(=S)[nH]c3ccccc3c2=O)c(=O)n(-c2ccccc2)n1C` came in with a z-score of 0.153.

In the case of `COc1ccc(S(=O)(=O)NCCC(=O)NC2CCCCCCC2)cc1`, the z-score is 3.82 (active).

Turning to `N#Cc1c(N2CCN(C(=O)c3ccccc3)CC2)nc(-c2ccccc2)c2c1CCCC2`, the z-score is 2.92.

With `CC(C)c1nc(-c2ccccc2)c(-c2ccccc2)[nH]1`, the z-score was -0.0702.

Consider `CC(C)CC(NC(=O)c1ccc(Cl)cc1)C(=O)O` (stereo unspecified), for which the z-score was -0.0425.

For the molecule `CC1(C)N=C(N)NC(Nc2ccc(Br)cc2)=N1`, the z-score was -0.00115.

As to `COc1ccc(OC)c(C2C3=C(CCCC3=O)NC3=C2C(=O)CCC3)c1`, the z-score turned out to be -0.586.

As for `CC(=O)Nc1ccc(Oc2nc(C)cc(C)n2)cc1`, the z-score is 0.187.

In turn, `O=S(=O)(Nc1cc(Cl)ccn1)c1ccc(Cl)cc1` returned a z-score of 0.404.

`Cn1c(NC(=O)COc2ccccc2)cc(=O)n(C)c1=O`: the z-score is 0.597.

With `C=CCOc1cccc(C2/C(=C(/O)c3ccc(C)cc3)C(=O)C(=O)N2CCN2CCOCC2)c1` (stereo unspecified), the z-score was 3.31 (active).

Regarding `CN(C)S(=O)(=O)c1cccc(C(=O)Nc2cc(Cl)cc(Cl)c2)c1`, the z-score was -0.468.

For the molecule `Cc1ccc(C)c(OCC(=O)NCCN(C)C)c1`, the z-score is 0.356.

In turn, `c1ccc(CNc2nc(-c3cccs3)nc3ccccc23)cc1` gave a z-score of 0.32.

`COc1cc(OC)nc(NC(=O)CSc2nc3ccccc3o2)n1` gave a z-score of -0.294.

Molecule `Cc1ccc(CNC(=O)C(=O)NCCCn2ccnc2)cc1` gave a z-score of -0.281.

For the molecule `COc1ccc(C(CC(=O)Nc2ccc(F)cc2)c2ccccc2)cc1` (stereo unspecified), the z-score was 1.4.

With `O=C(COC(=O)c1ccc2c(c1)C(=O)N(c1cccc3ncccc13)C2=O)c1ccc(Cl)cc1`, the z-score was -0.619.

`CCCC(C(=O)c1ccccc1)n1cncn1` (stereo unspecified) returned a z-score of -0.313.

`Cc1ccc2nc(-c3ccc(NC(=S)NC(=O)C(C)C)cc3)sc2c1` gave a z-score of -0.127.

Take `Oc1[nH]c2ccccc2c1C=NCC1CCCO1` (stereo unspecified): the z-score was -0.00202.

`CC1CCN(c2ccccc2NC(=S)NC(=O)c2ccc(-c3cccc([N+](=O)[O-])c3)o2)CC1` yielded a z-score of 0.191.

For the molecule `O=C(COc1c(Br)cc(Br)c2cccnc12)N1CCc2ccccc2C1`, the z-score is 3.14 (active).

The molecule `CCOc1cc(N2CCOCC2)c(OCC)cc1NC(=O)COC(=O)c1cccc2ccccc12` had a z-score of -0.0215.

In the case of `Cc1ccccc1OCC(=O)NNC(=S)NC(=O)c1ccco1`, the z-score was 8.07 (active).

`COC(=O)c1ccccc1NC(=S)NC(=O)c1ccc(C)cc1` came in with a z-score of 2.94.

`O=C(CSc1ncn(-c2ccccc2)n1)Nc1ccc(Br)cn1` showed a z-score of -0.314.

Molecule `c1ccc(-c2ccn3nnnc3n2)cc1` showed a z-score of -0.244.

For `CCc1c(C)n([O-])c2c([n+]1=O)CCC2`, the z-score is 0.305.

In the case of `CCCC(=O)Nc1ccc(NC(=O)C2CC2)cn1`, the z-score was 13.2 (active).

On to `O=C1CCCC2=C1C(c1ccncc1)c1c(nc(SCc3ccccc3)[nH]c1=O)N2` (stereo unspecified), for which the z-score came out at -1.55.

As to `CCOC(=O)C1=C(C)NC(=O)C(C(N)=O)C12CCCC2` (stereo unspecified), the z-score was -0.24.

Take `CCOC(=O)N1CCN(c2nnnn2-c2ccccc2)CC1`: the z-score is -0.14.

In turn, `O=[N+]([O-])c1cc(/C=N/Nc2nc(N3CCOCC3)nc(N3CCOCC3)n2)ccc1Cl` showed a z-score of -0.222.

For the molecule `Cc1ccc(OCCCCn2cnc3ccccc32)c(C)c1`, the z-score was -0.0373.

Consider `Cc1[nH]n(-c2ccccc2)c(=O)c1/C=N/O`, for which the z-score is -0.187.

Molecule `COC(=O)Oc1cncc(C(=O)O)c1` had a z-score of -0.0704.

In turn, `CC(C)(C)c1ccc(-c2conc2N)cc1` showed a z-score of 2.09.

For the molecule `COc1ccc(OCC(=O)Nc2ccc(N3CCOCC3)c(Cl)c2)cc1`, the z-score is -0.665.

`S=c1[nH]nc(-c2ccco2)n1/N=C/c1cccc(Cl)c1Cl`: the z-score is 5.73 (active).

`O=c1cc(O)c2sc3nc(-c4ccccc4)cc(C(F)(F)F)c3c2[nH]1` returned a z-score of -1.89.

As for `O=C(CNC1CCCCCC1)Nc1ccccc1N1CCCCC1`, the z-score was -0.23.

The molecule `O=[N+]([O-])c1ccc(OCCN2CCCCCC2)cc1` registered a z-score of 0.121.

`COCCNC(=O)CCCCCn1c(=S)[nH]c2ccccc2c1=O` gave a z-score of 1.77.

With `Cc1ccc(C)c(NC(=S)NNC(=O)c2ccco2)c1`, the z-score came out at -0.0706.

On to `O=C(C1=C(O)/C(=C/c2ccc(O)cc2)CCC1)C(F)(F)F`, for which the z-score was 0.181.

Regarding `N=C1/C(=C/c2cccn2-c2cccc([N+](=O)[O-])c2)C(=O)N=C2SC=CN12`, the z-score is -0.207.

In turn, `COCCSc1ccccc1C(=O)NCc1ccco1` came in with a z-score of 0.383.

`Cc1sc2ncnc(NCCc3ccc(S(N)(=O)=O)cc3)c2c1C` displayed a z-score of 0.0936.

`CCOC(=O)c1cnc(-c2ccccc2)nc1Oc1ccccc1`: the z-score is -0.19.

For the molecule `Cc1ccccc1NC(=O)N(CCc1nc2ccccc2[nH]1)Cc1ccccc1`, the z-score is -0.292.
